# Measurements as given in PubChem BioAssay AID1159580 (chemical genetic matrix, 2015).
# Screen size: about 5,500 compounds; about 2,000 (36%) were called active. Another 18% or so got no clear call; they are omitted. This is one part of the list. A number with no mark means an inactive call. Rule as the data show it: active = normalized growth mostly below about 0.91 (no sharp cut-off); inconclusive = no clear call, values can overlap the other calls; inactive = mostly above about 0.92.
# Test: chemical genetic growth profiling, strain panel (AID 1159580);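 also: tested at 20 µM; growth read once vehicle control cultures reached saturation at 30 °C; 1 = growth at the plate median or of vehicle wells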
# Conditions: S. cerevisiae deletion strains, growth OD
structure (smiles),measurement,setting,value
NCCCCCCCCCCN,normalized growth,"locus YAL040C, strain CLN3, stronger effect = lower value",1.01
same,normalized growth,"locus YCL061C, strain MRC1 (second series), stronger effect = lower value",1.01
same,normalized growth,"locus YDR150W, strain NUM1, stronger effect = lower value",1.01
same,normalized growth,"locus YDR363W, strain ESC2, stronger effect = lower value",1.03
same,normalized growth,"locus YER002W, strain NOP16, stronger effect = lower value",1.01
same,normalized growth,"locus YNL175C, strain NOP13, stronger effect = lower value",1.01
same,normalized growth,"locus YNL197C, strain WHI3, stronger effect = lower value",1
same,normalized growth,"locus YNL224C, strain SQS1, stronger effect = lower value",1
same,normalized growth,"locus YOR083W, strain WHI5 (second series), stronger effect = lower value",1.02
same,normalized growth,"locus YPL241C, strain CIN2, stronger effect = lower value",1.01
C/C(=N/OC(=O)Nc1ccc(Cl)cc1)c1ccc2c(c1)CCO2,normalized growth,"locus YAR019C, strain CDC15, stronger effect = lower value",0.946
same,normalized growth,"locus YBL105C, strain PKC1, stronger effect = lower value",0.95
same,normalized growth,"locus YBR135W, strain CKS1, stronger effect = lower value",0.954
same,normalized growth,"locus YBR136W, strain MEC1, stronger effect = lower value",0.95
same,normalized growth,"locus YBR160W, strain CDC28, stronger effect = lower value",0.943
same,normalized growth,"locus YDL017W, strain CDC7, stronger effect = lower value",0.947
same,normalized growth,"locus YDL028C, strain MPS1, stronger effect = lower value",0.955
same,normalized growth,"locus YDL101C, strain DUN1, stronger effect = lower value",0.948
same,normalized growth,"locus YDL108W, strain KIN28, stronger effect = lower value",0.966
same,normalized growth,"locus YDL132W, strain cdc53, stronger effect = lower value",0.935
same,normalized growth,"locus YDL214C, strain PRR2, stronger effect = lower value",0.868
same,normalized growth,"locus YDR052C, strain DBF4, stronger effect = lower value",0.957
same,normalized growth,"locus YDR054C, strain cdc34, stronger effect = lower value",0.93
same,normalized growth,"locus YDR226W, strain ADK1, stronger effect = lower value",0.949
same,normalized growth,"locus YDR477W, strain SNF1, stronger effect = lower value",0.853
same,normalized growth,"locus YER123W, strain YCK3, stronger effect = lower value",0.858
same,normalized growth,"locus YER133W, strain GLC7, stronger effect = lower value",0.837
same,normalized growth,"locus YFL009W, strain cdc4, stronger effect = lower value",0.949
same,normalized growth,"locus YFL029C, strain CAK1, stronger effect = lower value",0.939
same,normalized growth,"locus YFR003C, strain YPI1, stronger effect = lower value",0.959
same,normalized growth,"locus YFR019W, strain FAB1, stronger effect = lower value",0.93
same,normalized growth,"locus YFR028C, strain CDC14, stronger effect = lower value",0.953
same,normalized growth,"locus YGR040W, strain KSS1, stronger effect = lower value",0.835
same,normalized growth,"locus YGR052W, strain FMP48, stronger effect = lower value",0.908
same,normalized growth,"locus YGR092W, strain DBF2, stronger effect = lower value",0.599
same,normalized growth,"locus YHR030C, strain SLT2, stronger effect = lower value",0.607 (active)
same,normalized growth,"locus YHR079C, strain IRE1, stronger effect = lower value",0.775
same,normalized growth,"locus YHR082C, strain KSP1, stronger effect = lower value",0.838
same,normalized growth,"locus YHR205W, strain SCH9, stronger effect = lower value",0.756
same,normalized growth,"locus YIL147C, strain SLN1, stronger effect = lower value",0.949
same,normalized growth,"locus YJL095W, strain BCK1, stronger effect = lower value",0.69
same,normalized growth,"locus YJL128C, strain PBS2, stronger effect = lower value",0.951
same,normalized growth,"locus YJL157C, strain FAR1, stronger effect = lower value",0.852
same,normalized growth,"locus YJR016C, strain ILV3, stronger effect = lower value",0.938
same,normalized growth,"locus YJR066W, strain TOR1 (second series), stronger effect = lower value",0.745
same,normalized growth,"locus YJR066W, strain TOR1, stronger effect = lower value",0.727
same,normalized growth,"locus YKL048C, strain ELM1, stronger effect = lower value",0.966
same,normalized growth,"locus YKL067W, strain YNK1, stronger effect = lower value",0.891
same,normalized growth,"locus YKL101W, strain HSL1, stronger effect = lower value",0.92
same,normalized growth,"locus YKL193C, strain SDS22, stronger effect = lower value",0.941
same,normalized growth,"locus YKL203C, strain TOR2, stronger effect = lower value",0.85
same,normalized growth,"locus YLR113W, strain HOG1, stronger effect = lower value",0.755 (active)
same,normalized growth,"locus YLR133W, strain CKI1, stronger effect = lower value",0.884
same,normalized growth,"locus YLR403W, strain SFP1, stronger effect = lower value",0.777
same,normalized growth,"locus YML070W, strain DAK1, stronger effect = lower value",0.874
same,normalized growth,"locus YMR001C, strain CDC5, stronger effect = lower value",0.946
same,normalized growth,"locus YMR205C, strain PFK2 (second series), stronger effect = lower value",0.908
same,normalized growth,"locus YMR277W, strain FCP1, stronger effect = lower value",0.949
same,normalized growth,"locus YNL006W, strain LST8, stronger effect = lower value",0.97
same,normalized growth,"locus YNL020C, strain ARK1, stronger effect = lower value",0.873
same,normalized growth,"locus YNL161W, strain CBK1, stronger effect = lower value",0.951
same,normalized growth,"locus YNL183C, strain NPR1, stronger effect = lower value",0.775
same,normalized growth,"locus YNL207W, strain RIO2, stronger effect = lower value",0.936
same,normalized growth,"locus YNL222W, strain SSU72, stronger effect = lower value",0.954
same,normalized growth,"locus YNL307C, strain MCK1 (second series), stronger effect = lower value",0.832
same,normalized growth,"locus YOL078W, strain AVO1, stronger effect = lower value",0.951
same,normalized growth,"locus YOL136C, strain PFK27, stronger effect = lower value",0.864
same,normalized growth,"locus YOR061W, strain CKA2, stronger effect = lower value",0.873
same,normalized growth,"locus YOR119C, strain RIO1, stronger effect = lower value",0.894
same,normalized growth,"locus YOR231W, strain MKK1, stronger effect = lower value",0.808
same,normalized growth,"locus YOR329C, strain SCD5, stronger effect = lower value",0.956
same,normalized growth,"locus YPL031C, strain PHO85, stronger effect = lower value",0.806
same,normalized growth,"locus YPL153C, strain RAD53, stronger effect = lower value",0.846
same,normalized growth,"locus YPL204W, strain HRR25, stronger effect = lower value",0.803
same,normalized growth,"locus YPL209C, strain IPL1, stronger effect = lower value",0.956
same,normalized growth,"locus YPL256C, strain CLN2, stronger effect = lower value",0.853 (active)
same,normalized growth,"locus YPR025C, strain CCL1, stronger effect = lower value",0.955
same,normalized growth,"locus YPR106W, strain ISR1, stronger effect = lower value",0.959
same,normalized growth,"locus YPR111W, strain DBF20, stronger effect = lower value",0.96
same,normalized growth,"strain NNK1, stronger effect = lower value",0.951
same,normalized growth,"strain TSCII, stronger effect = lower value",0.938
